This note sets out measurements from PubChem BioAssay AID720565 (National Center for Advancing Translational Sciences (NCATS), 2013).

The structures appear in SMILES notation. Several values for one entry are separate records, joined by “and”; a condition that tells them apart may be missing. Equal entries are not always repeated. Inconclusive results are not listed. Activity calls are given as the source filed them. The call rests on the fitted dose curve; in most records, active means well fitted activation curve with a large enough effect; inconclusive means small, poorly fitted or top-dose-only effect; inactive means no such curve, though single readings can be large or run the other way.
Potency means the concentration at half of the fitted maximal effect.

The nature of this experiment: qHTS for small molecules that induce genotoxicity in ELG1 expressing cells: Confirmatory Assay for Cherry-picked Compounds. Further: nearly all actives have a fitted effect of over 35% in size. On activation: % of control where 0% means no effect. The settings on record: ELG1-luciferase reporter cells, luminescence, 16 h; series mostly up to 46.1 µM; activation: at the top concentration. In short, it runs like this:
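Cells carrying the ELG1-luciferase reporter were exposed to compound for 16 hr at 37 C, 5% CO2, at 2,000 cells per well. Rise in luciferase activity, read with ONE-Glo after 30 min at room temperature, indicates genotoxic stress.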
(In general: qHTS replaces the single test concentration by a dilution series.)
Turning to `ICC[n+]1csc2ccccc21`, the Potency is 14.1 µM (active).

`CN(C)c1ccc(N=Nc2ccc(/C=C/c3ccnc4ccccc34)cc2)cc1`: the Potency was 4.45 µM (active).

Regarding `N#Cc1ccsc1NC(=O)CSc1nncs1`, the Potency is 12.5 µM (active).

For the compound `N#Cc1cc2cc3c(cc2nc1SCC(=O)N1CCOCC1)OCCO3`, the Potency is 0.889 µM (active).

`CCOC(=O)N1CCN(C(=O)CSCC(=O)Nc2nc(-c3ccc(-c4ccccc4)cc3)cs2)CC1`: the Potency result is “inactive”.

As to `Cc1nc2cc(-c3ccccc3)nn2c(N)c1-c1ccccc1`, the Potency is 0.629 µM (active).

With `CCOC(=O)c1c(C)[nH]c(C(=O)NNC(=O)c2ccccc2F)c1C`, the Potency was 12.5 µM (active).

On to `Cc1ccc(OCC(=O)Nc2ccc(-c3nc4ncccc4o3)cc2)cc1`, for which the Potency was 28.1 µM (active).

Turning to `COc1ccc(/C=C/c2ccc3ccccc3n2)c(OC)c1`, the Potency was 0.25 µM (active).

For `O=C(OCC(=O)N1CCc2ccccc2C1)c1c(F)cccc1Cl`, the Potency is 9.96 µM (active).

`O=C(Cc1ccc(OCCCc2ccccc2)cc1)NO`: the Potency was 15.8 µM (active).

For the compound `O=C(COc1ccccc1Cl)Nc1ccc(-c2nc3ccccc3s2)cc1`, the Potency is 28.1 µM (active).

`CN(C)c1ccc(/C=C2\C=Cc3ccccc32)c(F)c1`: the Potency is 1.41 µM (active).

`COc1ccc(S(=O)(=O)N2CCCCC2)cc1NC(=O)c1[nH]c(C)c(C(C)=O)c1C`: the Potency is 15.8 µM (active).

As for `O=C(c1cc2ccccc2[nH]1)c1cc2cc(O)ccc2[nH]1`, the Potency was 7.05 µM (active).

For `COc1cccc(-c2cc(NCc3cccs3)ncn2)c1`, the Potency is 3.97 µM (active).

Regarding `COC(=O)Nc1nc2ccc(C(=O)c3cccs3)cc2[nH]1`, the Potency was 2.23 µM (active).

Regarding `COc1ccc([C@H]2Cc3cc(O)cc(O)c3C(=O)O2)cc1O`, the Potency is 11.2 µM (active).

Regarding `COc1cc(C)c2c(=O)cc(-c3ccccc3)oc2c1`, the Potency was 6.28 µM (active).

Take `Cn1cccc1C(=O)OCC(=O)Nc1sccc1C#N`: the Potency was 15.8 µM (active).

Consider `Cc1ccc2c(c1)sc1nc(=O)n(-c3ccccc3)c(=O)n12`, for which the Potency is 3.54 µM (active).

As to `COc1ccc(/C=C2\Oc3ccccc3C2=O)cc1`, the Potency is 0.996 µM (active).

In the case of `CN(C)c1ccc(/C=C/c2ccnc3ccc(F)cc23)cc1`, the Potency is 0.354 µM (active).

With `O=C(NCc1cccs1)c1cc(-c2ccccc2)on1`, the Potency was 11.5 µM (active) and 7.06 µM (active).

In the case of `COc1ccc(/C=C/C(=O)O/N=C(\N)c2ccccn2)cc1OC`, the Potency was 14.1 µM (active).

For the compound `CC(/C=C/C(=O)NO)=C\[C@@H](C)C(=O)c1ccc(N(C)C)cc1`, the Potency is 0.629 µM (active).

Take `O=c1nc2sc3ccccc3n2c(=O)n1-c1cccc(Cl)c1`: the Potency is 5 µM (active).

As for `CCn1c(=O)n(CC)c2cc(S(=O)(=O)N3CCC(c4ccccc4)CC3)ccc21`, the “activation” value is -24.6% (inactive).

For `CSc1ccc(C(=O)c2[nH]c(=O)[nH]c2C)cc1`, the Potency is 31.5 µM (active).

Regarding `Cn1cccc1C(=O)OCC(=O)c1c[nH]c2ccccc12`, the Potency is 5.6 µM (active).

Take `O=C(CSc1nnc(-c2cccnc2)o1)Nc1ccccn1`: the Potency was 9.12 µM (active) and 8.89 µM (active).

In the case of `O=C(CSc1nnc(-c2ccc(O)cc2)o1)Nc1ccccc1`, the Potency was 5 µM (active).

With `O=C(CSc1ncnc2sccc12)N1CCCCC1`, the Potency was 15.8 µM (active).

Regarding `CCOC(=O)N1CCN(C(=O)CSCC(=O)Nc2nc(-c3ccccc3)cs2)CC1`, the “activation” value was -28.1% (inactive).

`COCC(C)n1c(C)cc(C(=O)COC(=O)c2cc(=O)[nH]c3ccccc23)c1C` (stereo not drawn): the Potency was 2.23 µM (active).

As to `O=C1CCN(Cc2ccccc2)C=C1c1ccc2ccccc2c1`, the Potency is 14.1 µM (active).

As for `COc1ccccc1NC(=O)CSc1nnc(-c2ccccc2)o1`, the Potency was 2.5 µM (active).

With `COc1ccccc1/C=C/c1nc2ccccc2o1`, the Potency was 3.53 µM (active).
